Of roughly 7,900 targets only a part is listed; those with a hit were picked by preference. About 0.6% of all pairs of compound and target were hits.
The compounds below were run against ZW10 (UniProt O43264) (assay: log2 fold change, soluble protein after heating vs DMSO (PISA); higher = thermal stabilisation; K562 cells, 10 uM, 30 min; active = over 0.2 and 3.5 SD of the protein, either way, in both replicates (recomputed)).
In short: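 K562 cells at 2×10^6 cells/mL were exposed to 10 μM compound for 30 min, then aliquots were heated for 3 min across 48°C-58°C, pooled, and extracted in PBS containing 0.5% NP-40 at 4°C. The supernatant after 21,000xg for 90 min was taken as soluble protein and measured by TMTpro 16plex LC-MS/MS with channel sums equalised. Thermal stability is reported relative to control samples, with values from duplicates. Fold changes are given on a log2 scale.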

ZW10, sequence (O43264 whole entry, looked up): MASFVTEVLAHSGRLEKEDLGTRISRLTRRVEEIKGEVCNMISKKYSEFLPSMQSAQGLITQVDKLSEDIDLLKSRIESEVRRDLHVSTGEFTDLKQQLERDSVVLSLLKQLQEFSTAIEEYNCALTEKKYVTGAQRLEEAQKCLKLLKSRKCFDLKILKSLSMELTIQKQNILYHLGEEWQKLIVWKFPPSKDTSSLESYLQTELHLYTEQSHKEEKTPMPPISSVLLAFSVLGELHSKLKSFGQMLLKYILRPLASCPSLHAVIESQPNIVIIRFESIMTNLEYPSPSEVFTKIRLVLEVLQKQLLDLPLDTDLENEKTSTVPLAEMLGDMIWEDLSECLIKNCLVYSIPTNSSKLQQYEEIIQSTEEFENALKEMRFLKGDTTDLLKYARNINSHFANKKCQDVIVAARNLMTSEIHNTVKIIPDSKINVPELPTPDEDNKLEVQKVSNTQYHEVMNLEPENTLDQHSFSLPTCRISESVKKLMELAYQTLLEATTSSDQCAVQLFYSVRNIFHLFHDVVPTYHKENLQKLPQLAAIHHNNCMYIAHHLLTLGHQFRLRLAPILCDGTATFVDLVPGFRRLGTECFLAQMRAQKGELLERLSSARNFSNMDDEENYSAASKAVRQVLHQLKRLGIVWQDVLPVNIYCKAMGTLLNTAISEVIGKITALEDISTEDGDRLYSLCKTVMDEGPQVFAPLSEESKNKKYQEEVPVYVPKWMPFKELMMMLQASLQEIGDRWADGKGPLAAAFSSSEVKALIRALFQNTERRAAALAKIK

log2 fold change, inactive:
NC1(c2ccc(-c3nc4ccn5c(=O)[nH]nc5c4cc3-c3ccccc3)cc2)CCC1 -0.141
CNCc1ccc(-c2[nH]c3cc(F)cc4c3c2CCNC4=O)cc1 [rucaparib] 0.128
COc1cccc2cc(-c3nc([C@H]4CC[C@H](C(=O)O)CC4)n4ncnc(N)c34)[nH]c12 -0.051
Cc1ccc(NC(=O)c2cccc(N(C)C)c2)cc1NC(=O)c1ccc(O)cc1 -0.043
Cn1cncc1[C@@](N)(c1ccc(Cl)cc1)c1ccc2c(c1)c(-c1cccc(Cl)c1)cc(=O)n2C [tipifarnib] -0.087
Cc1ccc(C(=O)N(CCCN)[C@@H](c2nc3cc(Cl)ccc3c(=O)n2Cc2ccccc2)C(C)C)cc1 [ispinesib] -0.179
CN(CCOc1ccc(C[C@@H]2SC(=O)NC2=O)cc1)c1ccccn1 (racemic) [rosiglitazone] 0.066
CS(=O)(=O)CCNCc1ccc(-c2ccc3ncnc(Nc4ccc(OCc5cccc(F)c5)c(Cl)c4)c3c2)o1 [lapatinib] -0.01
COc1cc2nc(-c3cc(F)ccc3O)nc(N[C@@H]3CNC[C@H]3C(C)(C)O)c2cc1OC 0.041
Nc1ccccc1NC(=O)c1ccc(CNC(=O)OCc2cccnc2)cc1 [entinostat] 0.063
O=C1NC(=O)/C(=C\c2ccc3nccnc3c2)S1 -0.009
Oc1cc(-c2nc(-c3ccccc3)[nH]c2-c2ccncc2)ccc1Cl -0.034
